# Experimental data as given in PubChem BioAssay.
# Molecular target: Follistatin-related protein 3 (Homo sapiens) (UniProt O95633)
# Experiment: compounds binding follistatin-related protein 3 – biochemical, small-molecule microarray, 635 nm fluorescence, primary screen (AID 1105);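 also: score merges emission near 667 nm and signal to noise per printed spot across three slides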
# Conditions: FSTL3 binding, higher = more signal
# Sequence of Follistatin-related protein 3 (Homo sapiens) (O95633 whole entry, looked up): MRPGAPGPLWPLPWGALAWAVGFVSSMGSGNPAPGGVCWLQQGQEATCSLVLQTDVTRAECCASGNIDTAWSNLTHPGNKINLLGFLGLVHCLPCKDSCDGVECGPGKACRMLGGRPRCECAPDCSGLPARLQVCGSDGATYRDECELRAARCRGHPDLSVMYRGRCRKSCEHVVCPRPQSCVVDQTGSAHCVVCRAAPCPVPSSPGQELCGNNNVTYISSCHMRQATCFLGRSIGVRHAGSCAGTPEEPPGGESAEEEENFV
row,SMILES,composite z-score
1,CCOC(=O)CCN1C(=O)[C@H]2[C@H]3[C@H](O)[C@H](O)CC(=NO[C@@H]4O[C@H](CO)[C@@H](O)[C@H](O)[C@H]4O)[C@@H]3CC[C@H]2C1=O,1.37
2,CC(CCN1CCCc2nc(C)c(C)cc21)=NO[C@H](C)c1cn([C@@H]2COC[C@H]2O)nn1,0.884
3,CC(C)(C)N1C(=O)[C@H]2[C@H]3[C@H](O)[C@H](O)CC(=NOC[C@@H](O)COCc4ccco4)[C@H]3CC[C@H]2C1=O,-0.28
4,CCOC(=O)CCN1C(=O)[C@H]2[C@@H]3C(=CC[C@H]2C1=O)C(=O)[C@H]1O[C@H]1[C@H]3O,-1.16
5,COc1ccc(COC(=O)NN=C2C[C@@H](O)[C@@H](O)[C@@H]3[C@@H]4C(=O)N(C[C@@H]5CCCO5)C(=O)[C@@H]4CC[C@H]23)cc1,-1
6,CCN1C(=O)[C@H]2[C@H]3[C@H](O)[C@H](O)CC(=NOCC(C)C)[C@H]3CC[C@H]2C1=O,0.732
7,CC(C)=CCCC(C)=CCON=C1C[C@@H](O)[C@@H](O)[C@@H]2[C@@H]3C(=O)N(Cc4ccc5c(c4)OCO5)C(=O)[C@@H]3CC[C@H]12,0.821

# Molecular target: Dickkopf-related protein 1 (Homo sapiens) (UniProt O94907)
# Experiment: small molecules binding DKK1 protein – biochemical, small-molecule microarray, 635 nm fluorescence scan, primary screen (AID 1106);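 also: score merges emission near 667 nm with signal to noise over three replicate slides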
# Conditions: higher = more signal
# Sequence of Dickkopf-related protein 1 (Homo sapiens) (O94907 whole entry, looked up): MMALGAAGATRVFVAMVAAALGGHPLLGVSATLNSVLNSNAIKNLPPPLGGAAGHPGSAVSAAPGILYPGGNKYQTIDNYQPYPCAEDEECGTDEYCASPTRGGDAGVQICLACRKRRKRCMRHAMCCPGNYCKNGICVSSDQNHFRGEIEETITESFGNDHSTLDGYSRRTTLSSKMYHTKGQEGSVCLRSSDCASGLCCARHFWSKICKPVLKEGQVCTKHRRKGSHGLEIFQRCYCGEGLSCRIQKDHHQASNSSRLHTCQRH
row,SMILES,composite z-score
1,CO[C@H]1COC(=O)CC=C[C@@H](C)COC(=O)[C@H]2CCCN2C(=O)CC=C[C@H]1C,1.9
2,CC(C)=CCCC(C)=CCON=C1[C@H]2CCn3c(=O)n(-c4ccccc4)c(=O)n3[C@H]2[C@H](O)[C@@H]2O[C@H]12,0.912
3,COc1ccc(O[C@H]2C=C[C@@H](c3ccccc3)O[C@@H]2COC(=O)NCc2cccc3ccccc23)cc1,0.269
4,C#CCCCON=C1[C@H]2CCn3c(=O)n(Cc4cc5c(cc4Cl)OCO5)c(=O)n3[C@H]2[C@H](O)[C@@H]2O[C@H]12,0.541
5,COC(=O)[C@@H]1CC[C@H](C)[C@@H](c2ccc(C)cc2)N1C(=O)c1ccc(C=NOC[C@@H](O)[C@H]2O[C@@H]3OC(C)(C)O[C@@H]3[C@H]2O)cc1,0.595
6,CCOC(=O)[C@H](CC(C)C)NC(=O)CCC1CC(OC(=O)NCc2ccc3c(c2)OCO3)CC2(CCCC(COC(=O)NCCc3ccc(Cl)cc3)O2)O1 (stereo partly drawn),0.96
7,CCOC(=O)[C@H](Cc1ccccc1)NC(=O)CCC1CC(OC(=O)NCCc2ccc(F)cc2)CC2(CCCC(COC(=O)NCCOc3ccccc3)O2)O1 (stereo partly drawn),1.05
8,CC(C)=NOC(C)CN1CCCc2nc(C)c(C)cc21 (stereo not drawn),0.63
9,CCOC(=O)[C@H](Cc1ccccc1)NC(=O)CCC1CC(OC(=O)NCc2ccc3c(c2)OCO3)CC2(CCCC(COC(=O)NCCOC)O2)O1 (stereo partly drawn),0.437
10,CC(CCC(=O)OC[C@H]1O[C@H](C#Cc2ccccc2)C=C[C@@H]1Oc1ccc(C)cc1)=NO[C@H](C)c1cn([C@@H]2COC[C@H]2O)nn1,0.285
11,CCN1C(C)=C(C(=O)OC)[C@@H](c2ccccc2)N2C(=O)[C@](O)(C(=O)OC)CC(C(C)=O)=C12,0.514
12,CCOC(=O)CCN1C(=O)[C@H]2[C@H]3[C@H](O)[C@H](O)CC(=NO[C@@H]4O[C@H](CO)[C@@H](O)[C@H](O)[C@H]4O)[C@H]3CC[C@H]2C1=O,0.315
13,CCC1=NOC(CCC2CC(OC(=O)NCc3cccc4c3OCO4)CC3(CCCC(COC(=O)NCCc4ccc(Cl)cc4)O3)O2)C1 (stereo not drawn),0.119
14,CC(C)=CCCC(C)=CCON=C1C[C@@H](O)[C@@H](O)[C@@H]2[C@@H]3C(=O)N(C4CCCCC4)C(=O)[C@@H]3CC[C@H]12,0.873
15,COC(=O)[C@@H]1CC[C@H](C)[C@@H](c2ccc(C)cc2)N1C(=O)c1ccc(C=NO[C@@H](C)c2cc(-c3c(C)cc(C)cc3C)no2)cc1,0.675
16,CCN1C(=O)[C@H]2[C@H]3[C@H](O)[C@H](O)CC(=NO[C@H](C)c4cn([C@@H]5COC[C@H]5O)nn4)[C@@H]3CC[C@H]2C1=O,0.451
17,CC(C)=NOC[C@@H](O)[C@H]1O[C@@H]2OC(C)(C)O[C@@H]2[C@H]1O,0.58
18,COc1ccc(COC(=O)NN=C2C[C@@H](O)[C@@H](O)[C@@H]3[C@@H]4C(=O)N(C[C@@H]5CCCO5)C(=O)[C@@H]4CC[C@@H]23)cc1,0.0237

row,SMILES,composite z-score
1,COc1ccc(O[C@H]2C=C[C@@H](c3ccccc3)O[C@@H]2CON=C(C)CCN2CCCc3nc(C)c(C)cc32)cc1,0.552
2,CCc1cc2c(nc1CC)CCN(CCC(C)=NOCC[C@@H]1C=C[C@H](OC(C)=O)[C@@H](COC(C)=O)O1)C2,0.301
3,CCOC(=O)[C@H](CC(C)C)NC(=O)CCC1CC(OC(=O)NCCc2ccc(F)cc2)CC2(CCCC(COC(=O)NCCCN3CCCC3=O)O2)O1 (stereo partly drawn),0.946
4,COc1ccc(COC(=O)NN=C2C[C@@H](O)[C@@H](O)[C@@H]3[C@@H]4C(=O)N(Cc5ccc6c(c5)OCO6)C(=O)[C@@H]4CC[C@H]23)cc1,-1.03
5,CC(CCN1CCCCc2nc(C)c(C)cc21)=NOC[C@@H](O)[C@H]1O[C@@H]2OC(C)(C)O[C@@H]2[C@H]1O,0.874
6,O=C1[C@H]2CCn3c(=O)n(-c4ccccc4)c(=O)n3[C@H]2[C@H](O)[C@@H]2O[C@H]12,0.427
7,CC(C)=NO[C@H](C)c1cn([C@@H]2COC[C@H]2O)nn1,0.669
8,CC(CCN1CCc2nc(-c3ccccc3)c(-c3ccccc3)cc2C1)=NO[C@@H](C)c1cc(-c2c(C)cc(C)cc2C)no1,-0.524
9,CC(C)CN1CCc2nc(-c3ccccc3)c3c(c2C1)CO[C@@H](C)C3,0.512
10,CCOC(=O)CCN1C(=O)[C@H]2[C@H]3[C@H](O)[C@H](O)CC(=NOCC=C(C)CCC=C(C)C)[C@@H]3CC[C@H]2C1=O,0.606
11,CON=C[C@@H](OC)[C@H](C)C=CCC(=O)OC,-0.067
12,CCOC(=O)CCN1C(=O)[C@H]2[C@H]3[C@H](O)[C@H](O)CC(=NO[C@@H]4O[C@H](CO)[C@@H](O)[C@H](O)[C@H]4O)[C@@H]3CC[C@H]2C1=O,1.27
13,CC(CCN1CCCc2nc(C)c(C)cc21)=NO[C@H](C)c1cn([C@@H]2COC[C@H]2O)nn1,0.902
14,CC(C)(C)N1C(=O)[C@H]2[C@H]3[C@H](O)[C@H](O)CC(=NOC[C@@H](O)COCc4ccco4)[C@H]3CC[C@H]2C1=O,-0.0956
15,CCOC(=O)CCN1C(=O)[C@H]2[C@@H]3C(=CC[C@H]2C1=O)C(=O)[C@H]1O[C@H]1[C@H]3O,-0.324
16,COc1ccc(COC(=O)NN=C2C[C@@H](O)[C@@H](O)[C@@H]3[C@@H]4C(=O)N(C[C@@H]5CCCO5)C(=O)[C@@H]4CC[C@H]23)cc1,-0.746
17,CCN1C(=O)[C@H]2[C@H]3[C@H](O)[C@H](O)CC(=NOCC(C)C)[C@H]3CC[C@H]2C1=O,0.817
18,CC(C)=CCCC(C)=CCON=C1C[C@@H](O)[C@@H](O)[C@@H]2[C@@H]3C(=O)N(Cc4ccc5c(c4)OCO5)C(=O)[C@@H]3CC[C@H]12,0.35
